Test results: PubChem BioAssay (EPA / NIEHS)
A structure can be active in one record and inactive in another. The source made the active and inactive calls. How the source made its calls: active means hit-call score of the fitted dose curve at least 0.9, where 1 is the maximum; inactive means score below 0.9.

Experiment: CCTE_Shafer_MEA_dev_per_burst_spike_percent: CCTE's Neural Network Formation Assay for Percent of Spikes in a Burst, Shafer Lab (AID 2284032)
Experimental: CCTE_Shafer_MEA_dev assay is conducted using Axion Biosystems 48 well microelectrode array (MEA) plates and Maestro recording system. Each well of the MEA plate contains a grid of 16 microelectrodes embedded in the culture surface. Electrically active cells, such as neurons, can be cultured over the electrodes, and electrical activity in these cells can be recorded extracellularly. The spontaneous firing of neurons is captured from each electrode on a microsecond timescale providing both temporally and spatially precise data. […] The CCTE_Shafer_MEA_dev assay uses primary cultures of rat cortical neurons. Recordings are made on days post-plating 5, 7, 9 and 12. As these cultures mature over time, neural networks develop functional activity and form cohesive networks in which electrical activity can be highly coordinated. CCTE_Shafer_MEA_dev_per_burst_spike_percent is 1 of 19 assay components of the CCTE_Shafer_MEA_dev assay. It measures the percentage of spikes (action potential firings) in a single-electrode burst (temporally-clustered group of spikes) as the total number spikes in bursts divided by the total number of spikes during a recording in a microelectrode array (MEA) using Axion Biosystems Maestro 768 channel amplifier with the AxIS adaptive spike detector. The percent of spikes in bursts is averaged across the actively bursting electrodes to report a well-mean value. To collapse across multiple recordings made on days post-plating 5, 7, 9 and 12, the trapezoidal area-under-the-curve of the component is calculated.Data from the assay component CCTE_Shafer_MEA_dev_per_burst_spike_percent was analyzed into 1 assay endpoint. This assay endpoint, CCTE_Shafer_MEA_dev_per_burst_spike_percent, was analyzed in the negative analysis fitting direction relative to DMSO as the negative control and baseline of activity. Using a type of functional reporter, gain or loss-of-signal activity can be used to understand electrical activity.
On the day prior to culture, each well was coated thoroughly with 150 uL of 0.05% polyethyleneimine (PEI, Sigma Cat P3143) in 50 mM HEPES (Sigma Cat H7523) at a pH of 8. The plate was incubated at 37C for one hour. PEI was rinsed out with 500 uL of sterile water three times. Plates were stored at 4C until the day of culture. This culture was plated at a seeding density of 1.5 x 10^5 cells/well on a 48-well MEA plate, prepared as described above. Cells were administered via a 25 uL media/laminin ([…]; Sigma Cat L2020-1MG) drop directly onto the microelectrode array, as adding the cells with the laminin results in better attachment than pre-coating with laminin. After 2 hours, an additional 475 uL of cortical media was added and the cells returned to the incubator. Exposure starts at day 0 of plating and is continued over twelve days of network development until the experiment is terminated. Cells are fed with fresh medium on DIV 5 and 9, following the recordings on those days. The entire volume of media in the well is exchanged and any vehicle or compound treatment is renewed. Complete details are found in OP-NHEERL/ISTD/SBB/TJS/2015-03-r0 (available on request, email shafer.tim@epa.gov). Measurement of the electrical activity is non-invasive, and recordings can be made from the same plate over multiple different days of the culture. In cortical neurons, this allows for the measurement of extracellular action potentials over the period during which networks form in the MEA plate.

SMILES	AC50	outcome
CCOP(=O)(OCC)OC(Cl)C(Cl)(Cl)Cl (stereo not given)	1.32 µM (active)	–
CC1(C)[C@H](C=C(Cl)Cl)[C@@H]1C(=O)O[C@@H](C#N)c1cccc(Oc2ccccc2)c1	8.96 µM (active)	–
CCOP(=O)(OCC)SCSC(C)(C)C	–	inactive
c1ccc2c(c1)cc1ccc3cccc4ccc2c1c34	–	inactive
CN[C@]1(c2ccccc2Cl)CCCCC1=O	–	inactive
[CH3][Sn]([CH3])[CH3]	1.62 µM (active)	–
NCCc1cc(O)c(O)cc1O	6.25 µM (active)	–
CC(=O)[O-].[Tl+]	–	inactive
CCOP(=S)(OCC)SCS(=O)C(C)(C)C (stereo not given)	–	inactive
[CH3][Hg][Cl]	0.306 µM (active)	–
CNC(=N[N+](=O)[O-])NCC1CCOC1 (stereo not given)	–	inactive
Cn1nc(C(F)(F)F)c(CS(=O)(=O)C2=NOC(C)(C)C2)c1OC(F)F	80.9 µM (active)	–
CCC[CH2][Sn]([CH2]CCC)([CH2]CCC)[O][Sn]([CH2]CCC)([CH2]CCC)[CH2]CCC	0.0342 µM (active)	–
CCCCC(CC)COC(=O)c1cc(Br)c(Br)c(Br)c1Br (stereo not given)	18.8 µM (active)	–
CC1CCCC1.[C-]#[O+].[C-]#[O+].[C-]#[O+].[Mn]	–	inactive
CC1(C)[C@H](C(=O)O[C@H](C#N)c2cccc(Oc3ccccc3)c2)[C@@H]1C=C(Br)Br	7.16 µM (active)	–
CC1(C)C(C=C(Cl)Cl)C1C(=O)O[C@H](C#N)c1cccc(Oc2ccccc2)c1 (stereo not given in full)	4.59 µM (active)	–
CCOP(=O)(O)OCC (tested in a mixture with another compound)	–	inactive
C=CCN1CC[C@]23c4c5ccc(O)c4O[C@H]2C(=O)CC[C@@]3(O)[C@H]1C5	–	inactive

SMILES	AC50	outcome
O=C(O)CNCP(=O)(O)O	–	inactive
Brc1ccc(Oc2ccc(Br)cc2Br)c(Br)c1	14.2 µM (active)	inactive
CCOP(=O)(Oc1cnc(C(C)(C)C)nc1)OC(C)C (stereo not given)	–	inactive
[Cd+2].[Cl-].[Cl-]	0.436 µM (active)	–
O=[As]O	1.4 µM (active)	–
c1ccc2cc3c(cc2c1)-c1cccc2cccc-3c12	–	inactive
O.O.O.O.O.[Cd+2].[Cd+2].[Cl-].[Cl-].[Cl-].[Cl-]	0.316 µM (active)	–
COP(=O)(OC)SCN1C(=O)c2ccccc2C1=O	–	inactive
CC(=O)[O-].CC(=O)[O-].O.O.O.[Pb+2]	23.5 µM (active)	–
CCC1(c2ccccc2)C(=O)NC(=O)NC1=O	–	inactive
C/C(=C/C=C/[C@@H](C)C(=O)O)[C@H]1CN[C@H](C(=O)O)[C@H]1CC(=O)O	2.06 µM (active)	inactive
C#CCN(C)[C@H](C)Cc1ccccc1	–	inactive
CP(=O)(O)CC[C@H](N)C(=O)O	–	inactive
CN1C(=O)CN=C(c2ccccc2)c2cc(Cl)ccc21	3.62 µM (active)	–
Brc1ccc(Oc2cc(Br)c(Br)cc2Br)c(Br)c1	13.2 µM (active)	–
C[C@H](N)Cc1ccccc1	–	inactive
CCOP(=O)(OCC)SCSCC	–	inactive
CC1(C)[C@@H](C=C(Cl)Cl)[C@@H]1C(=O)O[C@@H](C#N)c1ccc(F)c(Oc2ccccc2)c1	15 µM (active)	–
C[n+]1ccc(-c2ccccc2)cc1	–	inactive
